Experimental data taken from PubChem BioAssay (Tox21).
Records with an inconclusive call do not appear. The source made the active and inactive calls. Unless noted, calls follow the shape of the dose curve; as a rule, active = well fitted curve in the direction sought with a large enough effect in the repeat runs; inconclusive = weak or mixed curves; inactive = no such curve, though single readings can be large; an effect the other way counts as inactive or inconclusive.

Tests used:
[1] = qHTS assay to identify small molecule antagonists of the androgen receptor (AR) signaling pathway - cell viability counter screen (AID 743033; also: nearly all actives have a fitted effect of over 45% in size)
[2] = qHTS assay to identify small molecule antagonists of the androgen receptor (AR) signaling pathway using the MDA cell line - cell viability counter screen (AID 743041; also: nearly all actives have a fitted effect of over 45% in size)
Outline: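 MDA-kb2 AR-luc human breast carcinoma cells (MMTV-luciferase, AR/GR responsive) were treated with compounds plus R1881 agonist for 16 h at 37 °C. Viability was read as CellTiter-Fluor fluorescence in the same wells as the reporter assay.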

[3] = qHTS assay to identify small molecule antagonists of the thyroid receptor (TR) signaling pathway - cell viability counter screen (AID 743064); also: nearly all actives have a fitted effect of over 50% in size
Outline: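 CellTiter-Fluor readout, 30 min at 37 °C/5% CO2, following 23.5 h incubation of GH3.TRE-Luc cells with test compound and 1 nM T3 (final).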

[4] = qHTS assay to identify small molecule antagonists of the thyroid receptor (TR) signaling pathway (AID 743065); also: series mostly up to about 70 µM; nearly all actives have a fitted effect of over 55% in size
Outline: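 GH3.TRE-Luc rat pituitary cells carrying two TR response elements driving luciferase were plated for 4 h, given compound plus 1 nM T3 (final), and incubated 23.5 h at 37 C. ONE-Glo luminescence measured reporter inhibition; CellTiter-Fluor fluorescence tracked cytotoxicity.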

[5] = system: thyroid hormone receptor (rat, GH3 cells); assay: qHTS assay to identify small molecule agonists of the thyroid receptor (TR) signaling pathway (AID 743066; calls by dose curve)
[6] = biological target: Estrogen receptor (Homo sapiens) (UniProt P03372); assay: qHTS assay to identify small molecule antagonists of the estrogen receptor alpha (ER-alpha) signaling pathway (AID 743069; active = well fitted curve in the direction sought with a large enough effect in the signal ratio in the repeat runs, not every such curve was filed as active; the % refers to the signal ratio)
Chain of Estrogen receptor (Homo sapiens) (P03372 whole entry, looked up): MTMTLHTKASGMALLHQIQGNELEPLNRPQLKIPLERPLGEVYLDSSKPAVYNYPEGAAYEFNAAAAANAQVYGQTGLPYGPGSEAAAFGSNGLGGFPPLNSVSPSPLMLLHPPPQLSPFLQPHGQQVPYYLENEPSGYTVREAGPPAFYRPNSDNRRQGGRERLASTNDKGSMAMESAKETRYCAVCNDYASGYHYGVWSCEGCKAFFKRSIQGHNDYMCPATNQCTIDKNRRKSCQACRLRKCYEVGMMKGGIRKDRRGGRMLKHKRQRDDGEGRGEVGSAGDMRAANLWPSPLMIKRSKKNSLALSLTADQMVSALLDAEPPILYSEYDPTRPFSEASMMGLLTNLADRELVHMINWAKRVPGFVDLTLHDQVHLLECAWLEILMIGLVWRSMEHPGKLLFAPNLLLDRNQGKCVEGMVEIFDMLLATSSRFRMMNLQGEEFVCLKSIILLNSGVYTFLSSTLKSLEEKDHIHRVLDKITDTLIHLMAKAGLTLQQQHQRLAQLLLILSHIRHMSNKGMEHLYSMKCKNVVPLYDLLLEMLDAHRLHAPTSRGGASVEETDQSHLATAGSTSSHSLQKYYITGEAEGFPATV
Outline: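 HEK293 cells stably carrying an ER-alpha-UAS-bla beta-lactamase reporter were pre-cultured overnight in 2% charcoal-stripped FBS medium. Test compounds in DMSO were added together with 17beta-estradiol for 18 hr at 37C. Read-out was fluorescence after 2 hr with LiveBLAzer B/G FRET substrate at room temperature.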

[7] = biological target: Estrogen receptor (Homo sapiens) (UniProt P03372); assay: qHTS assay to identify small molecule agonists of the estrogen receptor alpha (ER-alpha) signaling pathway (AID 743075; calls by dose curve)
[8] = biological target: Estrogen receptor (Homo sapiens) (UniProt P03372); assay: qHTS assay to identify small molecule agonists of the estrogen receptor alpha (ER-alpha) signaling pathway using the BG1 cell line (AID 743079); also: nearly all actives have a fitted effect of over 20% in size
[9] = qHTS assay to identify small molecule antagonists of the estrogen receptor alpha (ER-alpha) signaling pathway using the BG1 cell line (AID 743080; calls by dose curve;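 also: BG1 cells stimulated with 17beta-estradiol alongside compound; series mostly up to about 70 µM; nearly all actives have a fitted effect of over 25% in size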)
Outline: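 Readout is ONE-Glo luminescence, taken 30 min at room temperature after reagent addition, preceded by a CellTiter-Fluor viability read; BG1-Luc-4E2 cells had received compound and 17beta-estradiol for 21.5 h at 37 C.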

[10] = qHTS assay to identify small molecule antagonists of the estrogen receptor alpha (ER-alpha) signaling pathway using the BG1 cell line - cell viability counter screen (AID 743081);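 also: compound given together with 17beta-estradiol as the ER stimulus; series mostly up to about 70 µM; nearly all actives have a fitted effect of over 45% in size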
[11] = biological target: Aromatase (Homo sapiens) (UniProt P11511); assay: qHTS assay to identify aromatase inhibitors (AID 743083); also: series mostly up to about 70 µM; nearly all actives have a fitted effect of over 55% in size
Chain of Aromatase (Homo sapiens) (P11511 whole entry, looked up): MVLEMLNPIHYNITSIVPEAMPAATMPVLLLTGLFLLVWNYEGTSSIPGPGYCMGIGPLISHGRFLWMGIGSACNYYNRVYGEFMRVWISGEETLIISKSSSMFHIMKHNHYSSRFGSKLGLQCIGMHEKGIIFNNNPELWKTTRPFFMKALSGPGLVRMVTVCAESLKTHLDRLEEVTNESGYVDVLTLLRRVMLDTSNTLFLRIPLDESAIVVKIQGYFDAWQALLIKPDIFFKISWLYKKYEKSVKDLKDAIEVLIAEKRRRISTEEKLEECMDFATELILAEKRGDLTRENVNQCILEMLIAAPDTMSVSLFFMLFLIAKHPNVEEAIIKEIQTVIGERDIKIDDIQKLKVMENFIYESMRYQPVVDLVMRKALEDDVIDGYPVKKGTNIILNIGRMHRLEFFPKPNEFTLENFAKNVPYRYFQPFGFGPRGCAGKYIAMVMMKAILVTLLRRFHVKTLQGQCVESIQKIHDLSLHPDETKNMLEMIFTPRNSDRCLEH

[12] = qHTS assay to identify aromatase inhibitors - cell viability counter screen (AID 743084);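 also: cells stimulated with testosterone during compound exposure; nearly all actives have a fitted effect of over 55% in size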
[13] = biological target: Aryl hydrocarbon receptor (Homo sapiens) (UniProt P35869); assay: qHTS assay to identify small molecule that activate the aryl hydrocarbon receptor (AhR) signaling pathway (AID 743085);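 also: HG2L7.5c1 human HepG2 liver cells with stably integrated DRE-driven firefly reporter; series mostly up to about 70 µM; nearly all actives have a fitted effect of over 15% in size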
Chain of Aryl hydrocarbon receptor (Homo sapiens) (P35869 whole entry, looked up): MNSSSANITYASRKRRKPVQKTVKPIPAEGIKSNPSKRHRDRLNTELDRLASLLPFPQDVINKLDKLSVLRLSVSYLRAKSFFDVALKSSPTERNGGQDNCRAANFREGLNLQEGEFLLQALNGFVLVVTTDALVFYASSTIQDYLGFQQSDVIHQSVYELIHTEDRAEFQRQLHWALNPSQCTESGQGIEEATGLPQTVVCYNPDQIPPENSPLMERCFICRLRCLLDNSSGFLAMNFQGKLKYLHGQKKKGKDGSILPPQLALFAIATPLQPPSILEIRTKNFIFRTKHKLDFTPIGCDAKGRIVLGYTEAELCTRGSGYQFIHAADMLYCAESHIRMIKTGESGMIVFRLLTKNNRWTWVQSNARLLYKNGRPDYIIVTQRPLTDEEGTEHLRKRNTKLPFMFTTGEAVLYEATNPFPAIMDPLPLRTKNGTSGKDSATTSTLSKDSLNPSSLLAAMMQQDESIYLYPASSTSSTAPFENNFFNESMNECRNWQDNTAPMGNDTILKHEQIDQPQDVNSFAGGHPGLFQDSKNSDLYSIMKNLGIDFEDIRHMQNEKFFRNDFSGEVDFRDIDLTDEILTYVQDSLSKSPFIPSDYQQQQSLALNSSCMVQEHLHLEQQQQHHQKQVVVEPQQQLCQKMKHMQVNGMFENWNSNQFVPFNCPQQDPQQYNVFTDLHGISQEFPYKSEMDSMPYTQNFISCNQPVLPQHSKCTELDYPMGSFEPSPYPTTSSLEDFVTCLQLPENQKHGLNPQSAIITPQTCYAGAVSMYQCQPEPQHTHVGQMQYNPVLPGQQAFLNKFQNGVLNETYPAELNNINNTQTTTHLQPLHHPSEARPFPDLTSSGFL
Outline: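 Stably transfected human liver carcinoma cells (HG2L7.5c1; 20 DRE-firefly luciferase) were incubated 5 h, dosed, and kept 24 h at 37C. Agonism was scored from increased luciferase luminescence.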

[14] = qHTS assay to identify small molecule that activate the aryl hydrocarbon receptor (AhR) signaling pathway - cell viability counter screen (AID 743086);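 also: HepG2 liver cells carrying the AhR DRE luciferase reporter; series mostly up to about 70 µM; nearly all actives have a fitted effect of over 45% in size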
Outline: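 HepG2-AhR-luc (HG2L7.5c1) cells, 4000/well, were preincubated 5 h at 37C, exposed to compound in qHTS format for 24 hr at 37C, then given CellTiter-Fluor for 30 min; viability was read as fluorescence in the reporter wells.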

[15] = biological target: Peroxisome proliferator-activated receptor gamma (Homo sapiens) (UniProt P37231); assay: qHTS assay to identify small molecule agonists of the peroxisome proliferator-activated receptor gamma (PPARg) signaling pathway (AID 743094; active = well fitted activation curve with a large enough effect in the signal ratio in the repeat runs, not every such curve was filed as active; the % refers to the signal ratio)
Chain of Peroxisome proliferator-activated receptor gamma (Homo sapiens) (P37231 whole entry, looked up): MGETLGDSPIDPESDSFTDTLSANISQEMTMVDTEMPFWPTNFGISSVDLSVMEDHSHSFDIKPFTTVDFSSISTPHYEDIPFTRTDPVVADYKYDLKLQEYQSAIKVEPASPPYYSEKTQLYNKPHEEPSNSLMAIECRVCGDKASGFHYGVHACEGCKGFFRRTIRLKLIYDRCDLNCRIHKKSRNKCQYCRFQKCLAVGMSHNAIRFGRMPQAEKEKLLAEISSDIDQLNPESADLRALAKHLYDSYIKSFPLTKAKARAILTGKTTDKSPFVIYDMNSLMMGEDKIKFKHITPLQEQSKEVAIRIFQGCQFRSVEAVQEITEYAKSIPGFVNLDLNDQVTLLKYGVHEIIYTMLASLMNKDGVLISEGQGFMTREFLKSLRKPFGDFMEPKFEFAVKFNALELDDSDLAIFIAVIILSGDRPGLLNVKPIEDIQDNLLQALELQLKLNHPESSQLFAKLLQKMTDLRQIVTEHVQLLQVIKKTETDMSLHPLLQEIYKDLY
Outline: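 GeneBLAzer PPARg UAS-bla HEK293H cells were plated, rested 5 h, then exposed to compounds for 17 h at 37C. Beta-lactamase activity was read by LiveBLAzer B/G FRET substrate fluorescence after 1 h at room temperature.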

[16] = qHTS assay to identify small molecule antagonists of the estrogen related receptor (ERR) signaling pathway - cell viability counter screen (AID 1224818); also: series mostly up to about 46 µM
Outline: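 ERR cells, 2,000 per well, compound added after 6 h and incubated 17.5 h at 37 C. Viability read by CellTiter-Fluor fluorescence after a further 30 min at 37 C.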

[17] = qHTS assay to identify small molecule antagonists of the estrogen related receptor (ERR) signaling pathway (AID 1224819;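 also: luminescence from an ERR-driven luciferase reporter measured with One-Glo reagent; series mostly up to about 46 µM; nearly all actives have a fitted effect of over 50% in size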)
Outline: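 ERR reporter cell line (NTP) plated at 2,000 cells/well, settled 6 h at 37C/5% CO2, then exposed to LOPAC compounds for 18 h at 37C. One-Glo luciferase luminescence read after 30 min at room temperature.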

[18] = qHTS assay to identify small molecule agonists of the estrogen related receptor (ERR) signaling pathway (AID 1224820)
Outline: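 Quantitative HTS of the LOPAC library used NTP ERR reporter cells treated 18 h at 37 C. Signal is luminescence after One-Glo addition and a 30 min room-temperature incubation.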

[19] = system: estrogen-related receptor alpha (ERRalpha) with PGC-1alpha coactivator, human; assay: qHTS assay to identify small molecule antagonists of the estrogen related receptor signaling pathway with the pleiotropic PPARgamma coactivator (PGC) (AID 1224821; calls by dose curve;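 also: series mostly up to about 46 µM; lower luminescence signal means antagonism of PGC/ERR signalling; nearly all actives have a fitted effect of over 50% in size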)
Outline: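 Quantitative HTS for antagonism: PGC/ERR cells received compounds after 6 h attachment and were incubated 18 h at 37 C, with luminescence (One-Glo) as the endpoint.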

[20] = qHTS assay to identify small molecule antagonists of the estrogen related receptor signaling pathway with the pleiotropic PPARgamma coactivator (PGC) cell viability counter screen (AID 1224822; also: series mostly up to about 46 µM)
Outline: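 PGC/ERR cells rested 6 h, then compound-treated 17.5 h at 37 C. CellTiter-Fluor added for 30 min at 37 C, viability measured by fluorescence intensity.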

[21] = qHTS assay to identify small molecule agonists of the estrogen related receptor signaling pathway with the pleiotropic PPARgamma coactivator (PGC) (AID 1224823)
Outline: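 Cell-based luciferase assay in the NTP-supplied PGC/ERR line, 2,000 cells/well; 18 h compound exposure at 37 C, luminescence after One-Glo.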

[22] = qHTS assay to identify small molecule phospholipidosis (PLD) inducers (AID 1259344; active = well fitted curve in the direction sought with a large enough effect; an effect the other way counts as inactive or inconclusive)
Outline: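 HepG2 cells on collagen I, attached 4 h at 37 C, were co-treated with compound and LipidTOX Red dye for 24 h at 37 C, then fixed with paraformaldehyde plus Hoechst 33342 and imaged by high-content microscopy for phospholipid accumulation.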

[23] = biological target: Nuclear receptor subfamily 1 group I member 2 (Rattus norvegicus) (UniProt Q9R1A7); assay: Rat pregnane X receptor (rPXR) activation by small molecules, qHTS assay (AID 1346983); conditions: rPXR luciferase reporter cells, One-Glo luminescence, 24 h; max activation: stronger effect = higher value; also: nearly all actives have a fitted effect of over 20% in size
Chain of Nuclear receptor subfamily 1 group I member 2 (Rattus norvegicus) (Q9R1A7 whole entry, looked up): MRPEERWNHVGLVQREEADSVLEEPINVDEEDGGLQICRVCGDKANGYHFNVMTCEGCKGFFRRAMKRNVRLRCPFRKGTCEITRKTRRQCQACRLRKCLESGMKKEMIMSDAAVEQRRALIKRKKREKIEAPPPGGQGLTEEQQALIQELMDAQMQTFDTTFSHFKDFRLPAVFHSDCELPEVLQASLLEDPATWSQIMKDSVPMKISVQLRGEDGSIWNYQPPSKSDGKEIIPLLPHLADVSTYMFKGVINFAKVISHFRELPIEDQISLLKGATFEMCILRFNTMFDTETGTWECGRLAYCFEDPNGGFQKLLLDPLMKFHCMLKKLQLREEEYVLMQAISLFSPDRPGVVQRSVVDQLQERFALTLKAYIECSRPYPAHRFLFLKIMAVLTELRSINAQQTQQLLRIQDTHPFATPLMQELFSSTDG
Outline: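 Cell-based rPXR luciferase reporter assay, 2,000 cells per well, rested 5hr at 37 C before compound addition in DMSO, then 24 hr at 37 C. One-Glo reagent was added and luminescence read after 30 min at room temperature.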

[24] = biological target: Nuclear receptor subfamily 1 group I member 2 (Homo sapiens) (UniProt O75469); assay: CYP3A4 induction through human pregnane X receptor (PXR) by small molecules, qHTS assay (AID 1346984); also: nearly all actives have a fitted effect of over 40% in size
Outline: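 DPX-2 HepG2 cells carrying a PXR response element and CYP3A4-promoter luciferase construct, treated with compounds 24 hr at 37C. Then P450-Glo CYP3A4 Luciferin-IPA substrate (3uM final) for 3 hr at 37C, One-Glo added, luminescence read.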

[25] = biological target: Nuclear receptor subfamily 1 group I member 2 (Homo sapiens) (UniProt O75469); assay: Human pregnane X receptor (PXR) activation by small molecules, qHTS assay (AID 1346985); also: nearly all actives have a fitted effect of over 40% in size
Outline: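 DPX-2 cells (HepG2 co-transfected with a PXR response element and a CYP3A4-promoter luciferase construct) were seeded at 2,000 per well, rested 5 hr at 37C, then exposed to DMSO-dissolved compounds for 24 hr. Activation was read as luciferase luminescence.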
% is scaled to controls: 0 for no effect and ±100 for the full control effect.

CCCN1CCC[C@H](c2cccc(O)c2)C1
inactive: Potency [1] | Potency [2] | Potency [3] | Potency [4] | Potency [5] | Potency [6] | Potency [7] | Potency [8] | Potency [9] | Potency [10] | Potency [11] | Potency [12] | Potency [13] | Potency [14] | Potency [15] | Potency [16] | Potency [17] | Potency [18] | Potency [19] | Potency [20] | Potency [21] | Potency [22] | max activation [23] -2.62% | Potency [24] | Potency [25]
